Results from PubChem BioAssay (NCATS).
Records with an inconclusive call do not appear. Calls of active or inactive are those of the source. Calls come from the whole dose curve; as a rule, active = well fitted curve in the direction sought with a large enough effect; inconclusive = small, poorly fitted or top-dose-only effect, or another doubt; inactive = no such curve, though single readings can be large; an effect the other way counts as inactive or inconclusive.

Tests used:
[1] = MultiTox-Fluor Cytotoxicity Assay - LYMP1-003 - Live Cells (AID 962); conditions: LYMP1-003 lymphoblastoid cells, MultiTox-Fluor live-cell protease fluorescence; series mostly up to 92.2 µM;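 note: cytotoxic hits lower the live-cell protease signal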
How it was run: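 LYMP1-003 lymphoblastoid cells, 2500/well in complete medium, treated 16 h at 37 C; live-cell protease cleavage of GF-AFC read by fluorescence (Ex/Em 405/510) after 60 min reagent; AC50 from Hill fits of concentration-response.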

[2] = Cell Viability - LYMP2-015 (AID 971); conditions: LYMP2-015 lymphoblastoid cell viability; series mostly up to 92.2 µM; note: nearly all actives have a fitted effect of over 55% in size
How it was run: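 LYMP2-015 human lymphoblastoid cells (2500/well) in complete medium, compound-treated 24 h at 37 C; viability read as cellular ATP by CellTiter-Glo luminescence after 30 min at room temperature. AC50 from Hill-equation fits of qHTS concentration-response data.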

[3] = Cell Viability - LYMP2-017 (AID 972); conditions: LYMP2-017 lymphoblastoid cell viability; series mostly up to 92.2 µM; note: nearly all actives have a fitted effect of over 55% in size
How it was run: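 LYMP2-017 human lymphoblastoid cells (2500/well) settled 5 hr at 37 C, then exposed to compound 24 hr at 37 C in complete medium. Viability taken as intracellular ATP by CellTiter-Glo luminescence after 30 min at RT; AC50 from Hill fits.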

[4] = Cell Viability - LYMP2-019 (AID 973); conditions: LYMP2-019 lymphoblastoid cell line viability; series mostly up to 92.2 µM; note: nearly all actives have a fitted effect of over 55% in size
How it was run: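 Human lymphoblastoid LYMP2-019 cells (2500/well) preincubated 5 h at 37 C, then treated 24 h at 37 C in complete medium. Viability by CellTiter-Glo ATP luminescence after 30 min at room temperature; AC50 from Hill fits.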

[5] = Cell Viability - LYMP2-021 (AID 974); conditions: LYMP2-021 lymphoblastoid cells viability; series mostly up to 92.2 µM;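 note: compound exposure lasts 24 hours at 37 °C; nearly all actives have a fitted effect of over 55% in size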
How it was run: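 Human lymphoblastoid LYMP2-021 cells, 2500/well in complete medium, treated 24 hours at 37 C. Intracellular ATP by CellTiter-Glo luminescence (30 min, RT); AC50 from Hill fits of concentration-response.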

[6] = Cell Viability - LYMP2-023 (AID 975); conditions: LYMP2-023 lymphoblastoid cell viability; series mostly up to 92.2 µM
How it was run: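 LYMP2-023 human lymphoblastoid cells, 2500/well, preincubated 5 hr at 37 C, then compound-treated 24 hr at 37 C in complete medium. CellTiter-Glo luminescence (ATP) after 30 min at room temperature; AC50 from Hill-equation fits; tetraoctylammonium bromide positive control.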

[7] = Cell Viability - LYMP2-025 (AID 976); conditions: LYMP2-025 lymphoblastoid cell viability; series mostly up to 92.2 µM
How it was run: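 Human lymphoblastoid LYMP2-025 cells, 2500/well, exposed 24 h at 37 C in complete medium in 1536-well qHTS. Viability as cellular ATP by CellTiter-Glo luminescence; AC50 from Hill fits of concentration-response data.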

[8] = Cell Viability - LYMP2-007 (AID 979); conditions: LYMP2-007 lymphoblastoid cell viability; series mostly up to 92.2 µM;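 note: cells exposed to compound for 24 h before reading; nearly all actives have a fitted effect of over 60% in size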
How it was run: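 Human lymphoblastoid LYMP2-007 cells (2500/well) preincubated 5 h at 37 C, then treated 24 h at 37 C in complete medium. Viability by CellTiter-Glo ATP luminescence after 30 min at room temperature; AC50 from Hill fits.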

[9] = MultiTox-Fluor Cytotoxicity Assay - LYMP1-003 - Dead Cells (AID 961); conditions: LYMP1-003 lymphoblastoid cells, dead-cell protease fluorescence; series mostly up to 92.2 µM; note: nearly all actives have a fitted effect of over 70% in size
How it was run: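 LYMP1-003 human lymphoblastoid cells (2500/well) exposed to compound 16 h at 37 C in complete medium; dead-cell protease read with bis-AAF-R110 fluorescence (Ex/Em 485/520) after 60 min at room temperature. Normalized to DMSO and 15 uM tetraoctylammonium bromide; AC50 from Hill fit.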

[10] = Cell Viability - LYMP1-003 - Assay at 24 hr (AID 963); conditions: LYMP1-003 lymphoblastoid cell viability; series mostly up to 92.2 µM
How it was run: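 Human lymphoblastoid LYMP1-003 cells, 2500/well, treated 24 h at 37 C in complete medium. Viability read as intracellular ATP by CellTiter-Glo luminescence after 30 min at room temperature; AC50 from Hill-equation fits of qHTS concentration-response.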

[11] = Cell Viability - LYMP1-003 - Assay at 40 hr (AID 964); conditions: LYMP1-003 lymphoblastoid viability; series mostly up to 92.2 µM; note: nearly all actives have a fitted effect of over 60% in size
How it was run: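 LYMP1-003 human lymphoblastoid cells, 2500/well, preincubated 5 h at 37 C, then treated with compound for 40 h at 37 C. Intracellular ATP read by CellTiter-Glo luminescence after 30 min at room temperature; AC50 from Hill-equation fits.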

[12] = Cell Viability - LYMP2-003 (AID 965); conditions: LYMP2-003 lymphoblastoid cell viability; series mostly up to 92.2 µM;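 note: cells exposed to compounds for 24 h before reading; nearly all actives have a fitted effect of over 50% in size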
How it was run: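 CellTiter-Glo luminescence (cellular ATP) after 24 h compound exposure at 37 C in complete medium; 2500 cells/well, 5 h settling beforehand. Concentration-response fitted to standard Hill equation for AC50. Tetraoctylammonium bromide served as positive control.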

[13] = Cell Viability - LYMP2-004 (AID 966); conditions: LYMP2-004 lymphoblastoid cell viability, qHTS; series mostly up to 92.2 µM; note: nearly all actives have a fitted effect of over 65% in size
How it was run: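 Lymphoblastoid LYMP2-004 cells, 2500 per well, were preincubated for 5 hr and then treated with compound for 24 h at 37 C in complete medium. Viability was read as cellular ATP by CellTiter-Glo luminescence, and AC50 values were taken from Hill fits to concentration-response data.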

[14] = Cell Viability - LYMP2-005 (AID 967); conditions: LYMP2-005 lymphoblastoid cell viability; series mostly up to 92.2 µM
How it was run: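 Steps: seed 2500 LYMP2-005 cells/well, incubate 5 h at 37 C, add compound, incubate 24 h at 37 C, add CellTiter-Glo, wait 30 min at RT, read luminescence. Concentration-response data fitted to Hill equation for AC50.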

[15] = Cell Viability - LYMP2-009 (AID 968); conditions: LYMP2-009 lymphoblastoid cell viability; series mostly up to 92.2 µM; note: nearly all actives have a fitted effect of over 55% in size
[16] = Cell Viability - LYMP2-011 (AID 969); conditions: LYMP2-011 lymphoblastoid cells viability; series mostly up to 92.2 µM; note: nearly all actives have a fitted effect of over 60% in size
How it was run: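 2500 cells/well in complete medium, compound-treated 24 h at 37 C. Viability read as intracellular ATP by CellTiter-Glo luminescence after 30 min at room temperature. AC50 from Hill fits of qHTS concentration-response data.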

[17] = Cell Viability - LYMP2-013 (AID 970); conditions: LYMP2-013 lymphoblastoid cells viability; series mostly up to 92.2 µM; note: nearly all actives have a fitted effect of over 55% in size
How it was run: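 Human lymphoblastoid LYMP2-013 cells, 2500/well, treated 24 h at 37 C in complete medium; viability as intracellular ATP by CellTiter-Glo luminescence after 30 min. AC50 from Hill fits of qHTS concentration-response.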

[18] = Cell Viability - LYMP2-002 (AID 977); conditions: LYMP2-002 lymphoblastoid cell viability, qHTS; series mostly up to 92.2 µM
How it was run: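 Human lymphoblastoid LYMP2-002 cells, 2500 per well, exposed to compounds for 24 h at 37 C in complete medium; viability read as intracellular ATP by CellTiter-Glo luminescence, AC50 from Hill fits.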

[19] = Cell Viability - LYMP2-006 (AID 978); conditions: LYMP2-006 lymphoblastoid cell viability, qHTS; series mostly up to 92.2 µM; note: nearly all actives have a fitted effect of over 60% in size
How it was run: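 qHTS, 1536-well; 2500 cells/well, 5 hr 37 C; cpd 24 hr 37 C; CellTiter-Glo 30 min RT; luminescence. Tetraoctylammonium bromide pos. ctrl. AC50 via Hill eqn.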

[20] = Cell Viability - LYMP2-008 (AID 980); conditions: LYMP2-008 lymphoblastoid cell viability, qHTS; series mostly up to 92.2 µM; note: nearly all actives have a fitted effect of over 60% in size
How it was run: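 LYMP2-008 lymphoblastoid cells (2500/well) plated 5 h, then treated 24 h at 37 C in complete medium. Viability read as intracellular ATP by CellTiter-Glo luminescence after 30 min at room temperature; AC50 from Hill fits.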

Measured: outcome

Nc1ccccc1N
inactive: [1] | [2] | [3] | [4] | [5] | [6] | [7] | [8]

CC(=O)O[C@@H]1CC(C)=C2[C@H]1[C@H](C)CC[C@H]2/C=C(\C)C(=O)O
inactive: [9] | [1] | [10] | [11] | [12] | [13] | [14] | [15] | [16] | [17] | [2] | [3] | [4] | [5] | [6] | [7] | [18] | [19] | [8] | [20]

Cc1ccc(N)cc1O
inactive: [9] | [1] | [10] | [11] | [12] | [13] | [14] | [15] | [16] | [17] | [2] | [3] | [4] | [5] | [6] | [7] | [18] | [19] | [8] | [20]
